This is an account of results in the supplement of paper PMC3545927.

Some of the results follow. No count for the full screen is at hand.

This assay addresses furin, P09958. Description: furin cleavage Z-score vs untreated control; higher = more cleavage, active = 3.5 or more, inactive = 1 or less, 8 variable residues between constant flanks. In a few lines: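 Furin cleavage was scored on 8-mer peptides joined to a cDNA oligonucleotide and bound to magnetic beads at the N-terminus. Digestion with purified furin (1:10 enzyme:substrate, 0.01 ml, 50 mM HEPES pH 7.5, CaCl2, NaCl) lasted 7.5, 15 or 30 min. Freed DNA was tagged with adapters by PCR, sequenced and counted; the cleavage Z-score is the lowess-adjusted log count versus furin-free reactions, scaled by median absolute deviation.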

Chain of furin, P09958 (P09958 whole entry): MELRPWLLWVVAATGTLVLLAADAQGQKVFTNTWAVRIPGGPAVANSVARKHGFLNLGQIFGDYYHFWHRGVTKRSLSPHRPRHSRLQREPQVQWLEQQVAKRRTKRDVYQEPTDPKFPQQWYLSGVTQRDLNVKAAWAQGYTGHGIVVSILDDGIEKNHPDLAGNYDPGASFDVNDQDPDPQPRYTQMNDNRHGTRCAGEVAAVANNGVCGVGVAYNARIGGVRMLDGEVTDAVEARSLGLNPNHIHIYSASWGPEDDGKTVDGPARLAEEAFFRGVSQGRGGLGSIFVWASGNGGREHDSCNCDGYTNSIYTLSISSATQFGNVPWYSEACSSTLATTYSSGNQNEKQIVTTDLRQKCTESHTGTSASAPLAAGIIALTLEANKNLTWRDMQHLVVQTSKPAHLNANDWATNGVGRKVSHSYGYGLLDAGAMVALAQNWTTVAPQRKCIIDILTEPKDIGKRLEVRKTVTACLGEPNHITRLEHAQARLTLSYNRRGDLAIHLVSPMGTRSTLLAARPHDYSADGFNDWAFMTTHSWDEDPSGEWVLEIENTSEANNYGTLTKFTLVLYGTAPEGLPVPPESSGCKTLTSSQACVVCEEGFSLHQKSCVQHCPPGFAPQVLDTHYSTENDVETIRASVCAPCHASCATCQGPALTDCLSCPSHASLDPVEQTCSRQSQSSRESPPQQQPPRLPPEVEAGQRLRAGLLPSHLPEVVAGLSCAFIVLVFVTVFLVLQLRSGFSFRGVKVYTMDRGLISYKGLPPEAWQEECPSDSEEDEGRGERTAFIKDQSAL

In the case of CAEVVTSTHVAGNASASA [HC2235], the “furin cleavage Z-score” value is -0.582 (inactive) (7.5 min), 0.167 (inactive) (15 min) and -1.55 (inactive) (30 min).

As to CAVCGDDLVVAGNASASA [HC1528], the “furin cleavage Z-score” value by setting is: (7.5 min) -2.27 (inactive); (15 min) -1.44 (inactive); (30 min) -0.381 (inactive).

On to CADLVVICESAGNASASA [HC1530], for which the “furin cleavage Z-score” value was 0.357 (inactive) (7.5 min), -1.48 (inactive) (15 min) and 1.02 (30 min).

Turning to CAPPGSVTVPAGNASASA [HC836], the “furin cleavage Z-score” value is 0.584 (inactive) (7.5 min), 0.308 (inactive) (15 min) and -0.638 (inactive) (30 min).

In the case of CAKVVTSTWVAGNASASA [HC2154], the “furin cleavage Z-score” value is, setting by setting: (7.5 min) -1.02 (inactive); (15 min) 1.09; (30 min) -1.67 (inactive).

Take CATTPCIGSWAGNASASA [HC65]: the “furin cleavage Z-score” value reads like this: (7.5 min) 0.499 (inactive); (15 min) 3.77 (active); (30 min) 2.

CATTPCWGSWAGNASASA [HC67]: the “furin cleavage Z-score” value was 0.261 (inactive) (7.5 min), 1.14 (15 min) and 1.23 (30 min).

In the case of CATTPCMGSWAGNASASA [HC68], the “furin cleavage Z-score” value runs as follows: (7.5 min) 1.12; (15 min) 0.786 (inactive); (30 min) -0.593 (inactive).

As to CAGKSRNKRQAGNASASA [FS-243], the “furin cleavage Z-score” value is, setting by setting: (7.5 min) 10.4 (active); (15 min) 10.6 (active); (30 min) 10.1 (active).

Consider CAEKRRSADIAGNASASA [FS-2630], for which the “furin cleavage Z-score” value runs as follows: (7.5 min) -0.771 (inactive); (15 min) -1.51 (inactive); (30 min) -0.666 (inactive).

With CAEKTRHARQAGNASASA [FS-1520], the “furin cleavage Z-score” value was 8.09 (active) (7.5 min), 8.28 (active) (15 min) and 7.03 (active) (30 min).

On to CAALDRTKRQAGNASASA [FS-579], for which the “furin cleavage Z-score” value reads like this: (7.5 min) 11.8 (active); (15 min) 12.8 (active); (30 min) 11 (active).

CAAGVAGALVAGNASASA [HC1089]: the “furin cleavage Z-score” value runs as follows: (7.5 min) -0.652 (inactive); (15 min) -0.752 (inactive); (30 min) 0.946 (inactive).

Turning to CAAMGRGKRQAGNASASA [FS-1184], the “furin cleavage Z-score” value runs as follows: (7.5 min) 9.02 (active); (15 min) 8.89 (active); (30 min) 8.8 (active).

CAGPGEGAVQAGNASASA [HC1114]: the “furin cleavage Z-score” value (7.5 min) is -0.225 (inactive), the “furin cleavage Z-score” value (15 min) is -1.41 (inactive) and the “furin cleavage Z-score” value (30 min) is -1.21 (inactive).

For CASDSRHSRQAGNASASA [FS-1612], the “furin cleavage Z-score” value by setting is: (7.5 min) 0.00727 (inactive); (15 min) 0.0993 (inactive); (30 min) 0.17 (inactive).

In the case of CAHIDAHFLSAGNASASA [HC944], the “furin cleavage Z-score” value runs as follows: (7.5 min) -0.528 (inactive); (15 min) -1.68 (inactive); (30 min) -0.674 (inactive).

With CAGCSFSIFLAGNASASA [HC246], the “furin cleavage Z-score” value reads like this: (7.5 min) -1.55 (inactive); (15 min) -1.86 (inactive); (30 min) 0.305 (inactive).

Take CAEVMTSTWVAGNASASA [HC2186]: the “furin cleavage Z-score” value (7.5 min) was -0.944 (inactive), the “furin cleavage Z-score” value (15 min) is -0.894 (inactive) and the “furin cleavage Z-score” value (30 min) was -0.0736 (inactive).

With CALDQAETAGAGNASASA [HC827], the “furin cleavage Z-score” value is 0.305 (inactive) (7.5 min), 0.588 (inactive) (15 min) and 0.353 (inactive) (30 min).

Consider CAEVGCHRPSAGNASASA [HC2356], for which the “furin cleavage Z-score” value is 0.279 (inactive) (7.5 min), 0.829 (inactive) (15 min) and 0.483 (inactive) (30 min).

Regarding CAALVTPCAAAGNASASA [HC1375], the “furin cleavage Z-score” value runs as follows: (7.5 min) -0.826 (inactive); (15 min) -0.333 (inactive); (30 min) -1.48 (inactive).

In the case of CATIPCSGSWAGNASASA [HC1844], the “furin cleavage Z-score” value runs as follows: (7.5 min) -0.402 (inactive); (15 min) -1.52 (inactive); (30 min) -0.285 (inactive).

CAPRLRRKRQAGNASASA [FS-1243]: the “furin cleavage Z-score” value by setting is: (7.5 min) 10.3 (active); (15 min) 9.75 (active); (30 min) 8.73 (active).

As for CAFTSRFKRQAGNASASA [FS-420], the “furin cleavage Z-score” value was 10.7 (active) (7.5 min), 10.3 (active) (15 min) and 8.02 (active) (30 min).

With CAVSVRRKRQAGNASASA [FS-516], the “furin cleavage Z-score” value by setting is: (7.5 min) 11.2 (active); (15 min) 12.2 (active); (30 min) 9.86 (active).

Turning to CAGKKRRPVKAGNASASA [DV1], the “furin cleavage Z-score” value is 0.52 (inactive) (7.5 min), 1.23 (15 min) and 0.39 (inactive) (30 min).

Take CAGKSRRKRQAGNASASA [FS-1328]: the “furin cleavage Z-score” value is 11.6 (active) (7.5 min), 12.5 (active) (15 min) and 8.34 (active) (30 min).

CASPSVRKRQAGNASASA [FS-1084]: the “furin cleavage Z-score” value is 1.65 (7.5 min), 1.54 (15 min) and 0.547 (inactive) (30 min).
